Reference: the supplement of paper PMC12636033
± gives the standard deviation of the averaged measurements. Whole data set: some 33,000 sequences, median “E-score (rank enrichment, -0.5 to 0.5)” near -0.0068, cut for the highest 2% near 0.24. The sample holds the highest values, similar sequences and a random draw of the others, so the mix is not that of the screen.

Test system: muMax20 (Max(13-93) K31hArg/K57hArg, M65Nle)
Assay: PBM 8-mer E-score (E-score (rank enrichment, -0.5 to 0.5)); higher = stronger preferential binding
Experimental: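 Protein binding microarray (universal PBM chip covering all 10-mers in fixed probe flanks) with chemically synthesized human Max(13-93) bHLH-LZ analogs (not full-length Max) bearing noncanonical residues (hArg, Tha, Aib, Nle at 65) and aromatic Cys staples. Read-out per 8-mer (and its reverse complement): E-score (rank-based enrichment, -0.5 to 0.5) and Z-score of median probe intensity.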

Sequence | PBM 8-mer E-score
GTCTCTGA | -0.161 ± 0.093
CTCAGAGC | -0.28 ± 0.041
GTGGCACA | 0.137 ± 0.017
CATTACAA | 0.184 ± 0.097
ACATGGTC | 0.245 ± 0.08
AGCCGCCG | -0.192 ± 0.18
CTTAACAC | 0.149 ± 0.092
GGTGGATA | -0.0515 ± 0.1
ACGTGGAT | 0.342 ± 0.012
TACATCAA | 0.11 ± 0.093
GTATAAAA | 0.288 ± 0.072
GTTGAACA | 0.031 ± 0.035
ACGTGAAC | 0.0624 ± 0.078
CTTATTTA | 0.0812 ± 0.083
ATACTAAC | 0.164 ± 0.066
ACGTGCAG | 0.252 ± 0.00027
ACATGTTA | 0.241 ± 0.085
GATAAGCC | -0.111 ± 0.075
GAGTCGTA | 0.0328 ± 0.034
ATACAACA | 0.254 ± 0.025
ACTTCAAC | 0.11 ± 0.041
CTTTTGTA | 0.151 ± 0.01
ACGCCATA | 0.0949 ± 0.073
ACATGAGA | 0.253 ± 0.039
AGCATGTG | 0.276 ± 0.029

Sequence | PBM 8-mer E-score
CCGACGTC | -0.172 ± 0.09
ATAAAAAT | 0.221 ± 0.025
AGCAGTAT | 0.109 ± 0.0063
ATATACAC | 0.169 ± 0.004
AACAATTC | 0.127 ± 0.014
GGGCTTGA | -0.165 ± 0.025
TGCAAGCA | -0.0637 ± 0.018
CCGTGCAC | 0.0347 ± 0.013
TGGCGGAA | -0.0751 ± 0.029
TGTAAACA | 0.237 ± 0.0061
CAGGCAGA | -0.144 ± 0.036
AACATGAA | 0.0865 ± 0.011
ACAACAAG | 0.262 ± 0.017
CACATATC | 0.149 ± 0.067
AAAGATAA | 0.2372 ± 0.001
GCTTTTCA | 0.0793 ± 0.013
AGTGAGGG | -0.0244 ± 0.062
AAAAAACG | 0.241 ± 0.023
CATGCATG | 0.3719 ± 0.0024
GCCAAGCC | -0.109 ± 0.012
AAAAATAT | 0.229 ± 0.035
GATTAGAA | 0.0438 ± 0.032
TGTAATAA | 0.189 ± 0.076
CCACCCCA | 0.261 ± 0.066
CTAGTGCA | 0.0056 ± 0.097

Sequence | PBM 8-mer E-score
AACGTGCT | 0.0241 ± 0.0069
CAGTGGGG | -0.0911 ± 0.22
ATAGCGTA | -0.019 ± 0.055
CCATATAA | 0.225 ± 0.044
GATGTGCA | 0.03 ± 0.16
ATATTTAC | 0.196 ± 0.025
ACAGGTGA | 0.264 ± 0.062
GTTTTCGA | -0.0225 ± 0.1
AAGATTCC | 0.00605 ± 0.027
AAGAGCTA | 0.12 ± 0.045
CCGGACAC | -0.238 ± 0.079
GTACTAAA | 0.108 ± 0.067
AGAAACAA | 0.2614 ± 0.0014
GAAATGTA | 0.0974 ± 0.0077
AATGCGTA | 0.0783 ± 0.035
GTTAAATA | 0.283 ± 0.032
ACGCGCGT | 0.19 ± 0.13
CAGTTGTC | -0.0724 ± 0.03
GAAGGGCA | 0.156 ± 0.0064
CTAGTAAC | 0.196 ± 0.0053
TCACTACA | 0.0656 ± 0.0014
TCATGCAA | 0.277 ± 0.021
GGGGGACC | -0.296 ± 0.013
CCAGCTGC | -0.272 ± 0.12
AGGGTTTC | -0.0163 ± 0.01

Sequence | PBM 8-mer E-score
GTTCCCGA | -0.272 ± 0.029
CATGTGGG | 0.309 ± 0.033
ATAAATTA | 0.262 ± 0.08
CATATGTA | 0.257 ± 0.061
CCTCCTAA | 0.0365 ± 0.0066
CACGCGAG | 0.0936 ± 0.048
ACCCACGC | 0.109 ± 0.027
GACATACA | 0.167 ± 0.11
CGTCGGAG | -0.1482 ± 0.0013
ACATTGTG | 0.144 ± 0.17
CGTGAATC | -0.00172 ± 0.048
GTTCTTGA | 0.0649 ± 0.045
ACATAGGC | 0.126 ± 0.0047
ACGTGAAA | 0.249 ± 0.083
ACCTGTTG | 0.112 ± 0.12
ATATGATA | 0.273 ± 0.081
ATGGGCGC | -0.129 ± 0.1
ATAAACAC | 0.164 ± 0.11
ATCTCAGC | -0.206 ± 0.11
ATTATAAG | 0.115 ± 0.13
CAACTGCC | 0.0721 ± 0.014
CTTCTCAA | 0.0152 ± 0.1
CCTGTCGC | -0.224 ± 0.021
GTGTATAA | 0.1625 ± 0.0011
ATGGTAAA | 0.13 ± 0.053

Sequence | PBM 8-mer E-score
CACTATAA | 0.0282 ± 0.15
AAGTATGA | 0.071 ± 0.059
ATCATACA | 0.28 ± 0.069
GTTATAAC | 0.187 ± 0.11
ACTCCTAT | 0.0559 ± 0.1
TAAGCATA | 0.11 ± 0.096
GCGTCGAC | -0.038 ± 0.027
CCAGCTAC | -0.139 ± 0.0043
AACATGTT | 0.22 ± 0.04
ATTCATTG | 0.148 ± 0.014
CCAAAACA | 0.231 ± 0.1
AATTCTTA | 0.0618 ± 0.12
CAATATTA | 0.221 ± 0.056
ATAATAAC | 0.315 ± 0.034
ACATACAA | 0.137 ± 0.076
ATTATGTC | 0.066 ± 0.23
ACGAAAAG | 0.154 ± 0.00054
CGATGCAG | -0.0636 ± 0.022
AGACCTGG | -0.177 ± 0.069
AACCATTA | 0.269 ± 0.0088
CCACGCGC | 0.03925 ± 0.00016
TACGGCTA | -0.0274 ± 0.029
ATCCATAC | 0.15 ± 0.062
GTACGATA | 0.163 ± 0.033
CTAATACC | 0.0669 ± 0.08

Sequence | PBM 8-mer E-score
AATCTATA | 0.143 ± 0.05
AGTGTATC | 0.123 ± 0.049
GATAACAA | 0.0646 ± 0.12
CCTTTCCA | 0.0937 ± 0.037
GCCCATTA | -0.0555 ± 0.034
ATAATACG | 0.19 ± 0.015
GTCGTACA | 0.242 ± 0.13
CCATACAG | -0.0198 ± 0.047
ACAGAGCC | -0.0681 ± 0.01
ACATATAC | 0.159 ± 0.052
TATAAAGA | 0.252 ± 0.053
ATACAAAC | 0.225 ± 0.037
CTACTAAC | 0.237 ± 0.013
TAAAACCA | 0.131 ± 0.048
ATCGCGCG | 0.0373 ± 0.16
ATCCTACA | -0.0539 ± 0.011
GCGTGTCA | 0.149 ± 0.2
CACGTGAG | 0.344 ± 0.11
ACTATTAT | 0.204 ± 0.056
CAGACACG | -0.0512 ± 0.046
GCGTGCAA | 0.0854 ± 0.022
GAGCACCC | -0.166 ± 0.061
CGATATTC | -0.032 ± 0.1
CTATACGC | -0.00851 ± 0.07
ATCGGACG | -0.0422 ± 0.092

Sequence | PBM 8-mer E-score
AAGTCACT | 0.24 ± 0.12
AGCTTTAT | -0.0838 ± 0.085
ACGTGACA | 0.312 ± 0.043
ATAATTAG | 0.223 ± 0.1
CACTGACC | -0.132 ± 0.086
AAGATACT | 0.117 ± 0.038
AGTAATCA | 0.109 ± 0.12
AGTGTCCC | -0.0112 ± 0.012
AATAACAT | 0.256 ± 0.028
CCCACCCC | 0.258 ± 0.018
CGGCCAAA | -0.227 ± 0.024
AACACGTC | 0.091 ± 0.002
ACATGGTA | 0.287 ± 0.017
AATGGATC | -0.167 ± 0.0063
ACCACTAG | 0.0698 ± 0.15
CGAGAAGA | 0.0468 ± 0.0088
AATTGGGC | 0.0726 ± 0.029
ACAGAGTC | -0.0304 ± 0.021
CTGGAGCC | -0.177 ± 0.015
AAATACAG | 0.209 ± 0.07
AACACGGT | -0.129 ± 0.055
ACATGATA | 0.197 ± 0.045
GGATATTA | 0.125 ± 0.09
